# Hit rate of the full screen: of about 360,000 compounds, about 7,500 (2.1%) were called active. Where a call stands in place of a potency, no number is given. About 8% were inconclusive and are not listed. The call rests on the fitted dose curve; in most records, active means well fitted cell-killing curve with a large enough effect; inconclusive means small, poorly fitted or top-dose-only effect, or effect the other way, or another doubt; inactive means no such curve, though single readings can be large or run the other way. The full list was thinned out, with actives kept by preference.
# Test: qHTS for induction of synthetic lethality in tumor cells producing 2HG: qHTS for the HT-1080-IDH1KD cell line
# Settings: HT-1080 IDH1 knockdown viability, ATP luminescence, 48 h; series mostly up to 46.1 µM
# Outline: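 CellTiter-Glo luminescence after 48 h compound exposure at 37 degrees C of IDH1-knockdown HT-1080 cells in 5% FBS RPMI. %Activity scaled between DMSO wells and cell-free media wells, with curves fitted and assigned curve classes.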
# Potency means the concentration at half of the fitted maximal effect.
row,SMILES,Potency
1,COc1ccc(/C=N/Nc2ccccc2C(=O)O)cc1,inactive
2,COc1ccc(C(=O)N[C@H](C(=O)NCc2ccccc2)C(C)C)cc1,inactive
3,CCOC(=O)C(C(=O)c1ccccc1)C(c1ccccc1)c1nccc2ccccc12 (stereo not given),inactive
4,O=C(c1ccccc1)N1CCN(c2cc(-c3ccccc3)nc3cc(-c4cccc(Cl)c4)nn23)CC1,inactive
5,COc1cc(-c2nnc(NC(=O)CS(=O)(=O)c3ccc(Cl)cc3)o2)cc(OC)c1OC,inactive
6,O[C@H]1CN(Cc2cccs2)[C@@H](c2ccc(Cl)cc2)C[C@@H]1n1cc(C2CC2)nn1,inactive
7,O=C(CO/N=C/c1ccccc1O)NNC(=O)c1ccccc1Cl,inactive
8,CCN1/C(=C/c2ccc3ccc(C)cc3[n+]2CC)Sc2ccccc21,20.6 µM (active)
9,Cc1ccc(CCNC(=O)CN2C(=O)CSc3ccc(S(=O)(=O)N4CCOCC4)cc32)cc1,inactive
10,Cc1ccc([C@H]2C[C@H](O)[C@@H](n3cc(COC(=O)c4ccccc4)nn3)CN2CC2CCCCC2)cc1,inactive
11,O=C(CCC(=O)Nc1ccccc1)N/N=C/c1ccccc1F,inactive
12,CCCCCCN1C[C@@H](O)[C@H](n2cc(COC(=O)c3ccccc3)nn2)C[C@@H]1c1ccc(Cl)cc1,inactive
13,O=C(CSc1ncn[nH]1)Nc1nc2c(F)c(F)c(F)cc2s1,inactive
14,CC(C)C[C@H](NC(=O)N1CC(=O)Nc2ccccc21)C(=O)N[C@H](Cc1ccccc1)C(=O)O,inactive
15,COc1cccc2c1C(=O)c1c(O)c3c(c(O)c1C2=O)CC(O)(C(C)=NNC(=O)c1ccc(Cl)c(Cl)c1)CC3OC1CC(N)C(O)C(C)O1 (stereo not given),1.16 µM (active)
16,CCCCc1nnc(NC(=O)CS(=O)(=O)Cc2ccccc2)s1,inactive
17,CCCCOC(=O)Nc1nccs1,inactive
18,COc1ccccc1Cc1c(-c2ccc(Cl)cc2)nc2c3ccccc3ccn12,inactive
19,CC1(C(=O)Nc2ccc3c(c2)OCCO3)CN(S(C)(=O)=O)CC(=O)N1Cc1cccc(F)c1 (stereo not given),inactive
20,CCCc1nc2ccccc2n1C(C)C(=O)NC(C)(C)C (stereo not given),inactive
21,COc1ccc(C2=Nc3ccccc3NC(=O)C2N(C(=O)c2cc3ccccc3[nH]2)c2ccccc2)cc1 (stereo not given),inactive
22,Cc1nn(C)c(C)c1NS(=O)(=O)c1ccc(OC(F)(F)F)cc1,inactive
23,CCCNC(=O)C[C@@H]1CC[C@@H]2[C@H](COC[C@H](O)CN2C(=O)c2cc(Cl)cc(Cl)c2)O1,inactive
24,COC(=O)c1ccccc1N=NNc1ccc([N+](=O)[O-])cc1,inactive

row,SMILES,Potency
1,OC(COc1ccc(Br)cc1)CN1CCCC1 (stereo not given),inactive
2,CC(=O)NC(c1ccccc1)c1nc(-c2ccccc2C)cs1 (stereo not given),inactive
3,Cc1cccc(NC(=O)COC(=O)c2ccccc2OCc2cccc(Br)c2)c1,inactive
4,O=C(COc1ccc(Br)cc1F)NC1CCN(Cc2ccccc2)CC1,inactive
5,CC(C)C[C@H]1CNC(=S)N1C[C@H]1CCCN1C[C@H](Cc1ccc(O)cc1)N1C[C@H](Cc2ccc(O)cc2)N(CC2CCCCC2)C1=S,14.6 µM (active)
6,CC1(C(=O)NS(=O)(=O)c2ccccc2)CCN1C(=O)Cc1ccc(-c2ccccc2)cc1 (stereo not given),inactive
7,COc1ccc(-c2ccc3[nH]c4c(c3c2)CCN2C[C@H]3[C@H](C)ON(C)[C@H]3C[C@@H]42)cc1,inactive
8,Cc1cc(NC(=O)c2ccc(F)cc2)ccc1NC(=O)c1ccco1,inactive
9,Cc1cc(C)n(CC(O)CN(c2ccccc2)S(=O)(=O)c2ccc3ccccc3c2)n1 (stereo not given),inactive
10,CCC(CO)Oc1cc(NCc2ccccc2)c2ncn(C3CCCC3)c2c1 (stereo not given),inactive
11,O=C(C(=O)N1CCN(c2ccccc2)CC1)c1ccc2c(c1)OCO2,inactive
12,Oc1c(Cl)cc(Cl)c(Cl)c1Cc1c(O)c(Cl)cc(Cl)c1Cl,7.31 µM (active)
13,CCCC(=O)Nc1ccc2c(c1)nc1n2CCSC1,inactive
14,C[C@@H]1CN([C@@H](C)CO)C(=O)c2cc(Br)cnc2O[C@@H]1CN(C)C(=O)C1CCCCC1,inactive
15,O=C(CCCn1c(=O)[nH]c2cc(Cl)ccc2c1=O)NCCN1CCN(c2ccccc2)CC1,inactive
16,CC1(C(=O)NS(=O)(=O)c2cccc(OC(F)F)c2)CCN1C(=O)C1CC1 (stereo not given),inactive
17,COc1cccc(NC(=O)C2(C)CCN2C(=O)CCC2CCCC2)c1 (stereo not given),inactive
18,Cc1nc2ccccc2nc(C)c1=NOCc1ccc(Cl)cc1Cl,inactive
19,Cc1ccccc1C(=O)Nc1ccccc1NC(=O)c1ccccc1C,inactive
20,Cc1cccc(CN2CCN(C3CN(Cc4cn(Cc5cc(C)cc(C)c5)nn4)S(=O)(=O)C3)CC2)c1 (stereo not given),inactive
21,COc1ccc(C(=O)N/N=C2\CCS(=O)(=O)c3ccc(F)cc32)cc1OC,20.6 µM (active)
22,CCOC(=O)c1ccc(NC(=O)c2nc[nH]c2C(=O)NCc2ccccc2)cc1,inactive
23,COc1ccc([C@H]2N[C@]3(CCCN(CC4CCCCC4)C3=O)[C@H]3C(=O)N(C)C(=O)[C@@H]23)cc1,inactive
24,CCc1nc2ccc(C(=O)NCCNC(C)=O)cn2c1N(CC)Cc1cccc(Br)c1,inactive

row,SMILES,Potency
1,CSCc1nnc(NC(=O)c2ccc(S(=O)(=O)N3CCCCC3C)cc2)o1 (stereo not given),inactive
2,Cc1ccc(CCC(=O)Nc2ncc(Cc3cc(Cl)ccc3Cl)s2)o1,1.16 µM (active)
3,Cc1ccc(OCC(=O)OC(C)CN(C)Cc2ccccc2)cc1 (stereo not given),inactive
4,O=C(NCc1ccco1)c1cccc(-c2ccc3nncn3c2)c1,inactive
5,CC(Oc1ccc(Br)cc1)C(=O)NC1CCCCCC1 (stereo not given),inactive
6,CN(C)CCNC(=O)/C(=C/c1cccc([N+](=O)[O-])c1)NC(=O)c1ccccc1,inactive
7,CCOCCC(=O)Nc1ccc2c(c1)c(=O)n(C)n2-c1ccc2ccccc2c1,1.46 µM (active)
8,COc1ccc(-n2cc(CNC3CCOCC3)c(-c3cccc(F)c3)n2)cc1,18.4 µM (active)
9,Cn1c(=O)[nH]c(=O)c2c1[nH]c(=S)n2Cc1ccccc1,inactive
10,CC1=CC(C)(C)NC(=S)N1NC(=O)c1ccccc1Cl,inactive
11,Cc1cc(C(=O)N/N=C/c2cc([N+](=O)[O-])cc(C)c2O)n[nH]1,16.4 µM (active)
12,COc1ccc(NC(=O)CN(C)C(=O)c2ccc(COc3ccccc3)o2)cc1,inactive
13,O=C(NCc1ccc(F)cc1)c1cc(C2CCCCN2C(=O)C2CCCCC2)on1 (stereo not given),inactive
14,CCCC(=O)N1CCC1(C)C(=O)Nc1ccc(-n2cncn2)cc1 (stereo not given),inactive
15,Cc1ccc(C)c(NC(=S)NNC(=S)Nc2ccc(C(C)C)cc2)c1,23.1 µM (active)
16,CC1(C)CCSC(/C=C/c2ccccc2)=N1,25.9 µM (active)
17,CC(C)Cn1cc(-c2cncc3nccn23)cn1,inactive
18,CC1=C(C(=O)Nc2cccc(C(=O)NCC(C)c3ccccc3)c2)SCCO1 (stereo not given),inactive
19,O=C(/C=C/[C@H]1O[C@@H](n2ccc(=O)[nH]c2=O)[C@H](O)[C@@H]1O)NCc1ccccn1,inactive
20,C=CCNC(=O)/C(=C\c1cccc([N+](=O)[O-])c1)NC(=O)c1ccccc1,inactive
21,CCOC(=O)C1=C(c2ccc(OC)cc2)C(=O)c2ccccc2C1=O,7.31 µM (active)
22,Cc1ccc(-c2c(N)nc3ncccn23)cc1,inactive
23,CC(C)(C)C1CCc2c(sc3nc(SCC(N)=O)nc(N)c23)C1 (stereo not given),32.6 µM (active)
24,Cc1ccc(S(=O)(=O)N2CCC(=O)N([C@H](COCc3ccccc3)C(C)C)CC2)cc1,inactive

row,SMILES,Potency
1,CSc1nc(-c2ccccc2)nc(C(Cl)Cl)n1,18.4 µM (active)
2,C[C@H](NC(=O)[C@@H]1CCCN1C(=O)[C@@H]1CCCN1C(=O)c1ccccc1)c1ccccc1,inactive
3,CCCCC[C@H](C)N1C[C@@H](COCc2ccccc2)Oc2cc(N3CCC[C@@H]3CO)ccc2S1(=O)=O,inactive
4,CCC(O)C1CCN(Cc2cn(-c3ccc(OC)cc3)nc2-c2cccc(F)c2)CC1 (stereo not given),14.6 µM (active)
5,CCCS(=O)(=O)NC(=O)C1(C)CCCN(C(=O)c2ccnc(Cl)c2)C1 (stereo not given),inactive
6,O=C(O)C1CCCN1c1nc(Cl)ccc1[N+](=O)[O-] (stereo not given),inactive
7,COc1ccc2c(c1OC)C(=O)OC2Nc1nc(-c2ccccc2)cs1 (stereo not given),10.3 µM (active)
8,O=C(NCc1ccccn1)[C@@H]1CCCN1C(=O)[C@@H]1CCCN1C(=O)c1ccccc1,inactive
9,O=C(COC(=O)/C=C/c1ccc(Cl)cc1)NC1CCS(=O)(=O)C1 (stereo not given),inactive
10,COC(=O)[C@]12CCCCC=C1N(CCC1=CCCCC1)C(=O)[C@H](CC(=O)N1CCSCC1)C2,inactive
11,COc1cc(C=NNC(=O)c2cccnc2)ccc1OC(=O)c1ccccc1F,inactive
12,CCOc1cc(-c2cc(-c3ccc(NC(C)=O)cc3)nc(N)c2C#N)ccc1O,inactive
13,NC(Cc1ccc(F)cc1)c1csc(Nc2nncc3ccccc23)n1 (stereo not given),25.9 µM (active)
14,Cc1cc(OCC(=O)Nc2nccs2)c2c(C)c(C)c(=O)oc2c1,inactive
15,CCc1nc2c(OCc3ccc(F)c(F)c3)cccn2c1N(C)C(=O)c1ccco1,inactive
16,O=C(CN1CCCCC1)N1c2ccccc2Sc2ccc(C(F)(F)F)cc21,inactive
17,Cc1cccc(CS(=O)(=O)c2ncc(Cl)c(C(=O)Nc3ccc(F)cc3)n2)c1,16.4 µM (active)
18,CN(C)CCOc1ccc(Cl)cc1C(C)(C)C,inactive
19,COc1ccccc1CC1(C)C(=O)Nc2ccc(OC(F)(F)F)cc21 (stereo not given),inactive
20,COc1ccc(OCC(O)CN(C)C(=O)C(C)Oc2ccccc2)cc1 (stereo not given),inactive
21,Cc1cn([C@H]2C[C@H](O)[C@@H](CNC(=O)[C@H](N)Cc3cccnc3)O2)c(=O)[nH]c1=O,inactive
22,Cc1cccc(-n2ncc(Cl)c(Cl)c2=O)c1,20.6 µM (active)
23,COc1ccc(NC(=O)CCCNC(=O)Cn2cnc3sc4c(c3c2=O)CCCC4)cc1OC,inactive
